According to PubChem BioAssay:

What follows are compounds tested against Fibroblast growth factor 10 (Homo sapiens) (UniProt O15520) (assay: FGF10 binders on small-molecule microarrays, primary screen, biochemical, small-molecule microarray, 635 nm fluorescence (AID 1102)). Details: FGF10 binding, fluorescence 635 nm, higher = more signal.
Chain of Fibroblast growth factor 10 (Homo sapiens) (O15520 whole entry, looked up): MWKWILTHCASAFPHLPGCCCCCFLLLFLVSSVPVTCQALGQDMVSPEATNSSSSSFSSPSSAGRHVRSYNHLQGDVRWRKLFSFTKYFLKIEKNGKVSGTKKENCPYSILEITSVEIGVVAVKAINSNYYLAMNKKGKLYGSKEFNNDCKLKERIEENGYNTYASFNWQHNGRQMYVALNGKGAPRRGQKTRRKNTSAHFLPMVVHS

SMILES	composite z-score
CCOC(=O)C1=C[C@@H](C(C)(C)C)N(S(=O)(=O)c2ccc(C)cc2)[C@H]1c1ccc(C)cc1	1.3
CCOC(=O)C[C@H]1[C@H](OC(=O)c2ccccc2-c2ccccc2)[C@@H](NC(=O)c2ccccc2)c2cc(OCCCO)ccc2N1C(=O)c1ccccc1	0.645
O=C1C2C=CC(C(O)C=Cc3ccc([N+](=O)[O-])cc3)N(Nc3ccccc3)C2C(=O)N1c1ccccc1 (stereo not drawn)	1.07

Each compound was assayed on glycogen synthase kinase-3 (GSK3A per assay name; protocol says GSK3B) (assay: GSK3 binders on small-molecule microarrays, primary screen, biochemical, small-molecule microarray, 635 nm fluorescence, GSK3A (AID 1103; also: the record names both GSK3A and GSK3B)). Details: small-molecule microarray binding, fluorescence 635 nm; higher = more signal.

SMILES	composite z-score
CC(C)(C)OC(=O)CC[C@]1(C(=O)N2CCCCC2)COC(c2ccc(OCCCO)cc2)=N1	1.29
NC(=O)[C@H]1[C@@H]2C(=O)O[C@@H](c3ccccc3)[C@@H](c3ccccc3)N2[C@@H](c2ccc(O)cc2)[C@]12C(=O)Nc1ccc(C#CC3=CCCCC3)cc12	-0.229
CN1C(=O)[C@@]2(Cc3ccccc3)N=C(c3ccc(OCCCO)cc3)O[C@H]2c2ccccc21	1.32
Cc1nc2cc(Br)ccc2c(=O)n1Cc1cccc(O)c1	0.768
Cc1ccc(N2C(=O)c3ccccc3[C@](C)(C(=O)NCc3ccccc3)[C@@H]2c2ccc(CO)cc2)nc1	-0.341
CCCNC(=O)[C@@]1(Sc2ccc(C)cc2)CC(=O)N(C2CCCCC2)[C@@H]1c1ccc(CO)cc1I	0.718
COC(=O)[C@@]1(Cc2ccc(F)cc2)[C@H]2c3cc(C(=O)N(C)C)n(Cc4c(CO)[nH]cc(C)c4=O)c3C[C@H]2CN1C(=O)c1ccccc1	-0.271
O=C1C2C=CC(C(O)c3ccco3)N(Nc3ccccc3)C2C(=O)N1c1ccccc1 (stereo not drawn)	-0.678
C=C(COC)C(=O)CC[C@H](OC(C)=O)c1ccc(OCCO)cc1	-0.143
COCCOC(=O)N1C(=O)[C@@]2(c3cc(C#CC4=CCCCC4)ccc31)[C@H](c1ccc(O)cc1)N1[C@H](c3ccccc3)[C@H](c3ccccc3)OC(=O)[C@H]1[C@@H]2C(=O)NC[C@H](O)c1ccccc1	0.348
[N-]=[N+]=NC[C@H](Cc1ccccc1)NC(=O)c1ccccc1	-0.089
COC(=O)[C@@]1(Cc2ccc(OC)cc2)[C@H]2c3cc(C(=O)N4CCCC4)n(Cc4ccc(OC(F)(F)F)cc4)c3C[C@H]2CN1C(=O)c1ccccc1	-0.5
CCC(CC)C(O)C1C=CC2C(=O)N(c3ccccc3)C(=O)C2N1Nc1ccc([N+](=O)[O-])cc1 (stereo not drawn)	1.21
COC(=O)C1N=C(c2ccc(OCCCO)cc2)N(c2ccccc2)O1 (stereo not drawn)	1.22
Cc1ccccc1C(O)C1C=CC2C(=O)N(c3ccccc3)C(=O)C2N1Nc1ccc([N+](=O)[O-])cc1 (stereo not drawn)	1.29
COCC1=C2[C@@H](CCc3ccccc3)OB(O)C[C@@H]2[C@@H]2C(=O)N(C)C(=O)[C@@H]2C1	-0.0422
O=C1O[C@H](c2ccccc2)[C@H](c2ccccc2)N2[C@H]1[C@@H](C(=O)N1CCCCCCC1)[C@]1(C(=O)Nc3ccc(C#CC4(O)CCCCCC4)cc31)[C@H]2c1ccccc1OCCO	1.48
CCOC(=O)C1=CC[C@@H](c2ccccc2)N(S(=O)(=O)c2ccc(C)cc2)[C@H]1c1cccc(OC)c1	0.897

SMILES	composite z-score
COc1cc(C(O)C2C=CC3C(=O)N(Cc4ccccc4)C(=O)C3N2n2cnnc2)cc(OC)c1OC (stereo not drawn)	0.389
COc1ccc([Si](C)(C)[C@@H]2[C@@H](CCn3cc([C@H](O)c4ccccc4)nn3)O[C@]3(C(=O)N(c4ccccc4)c4ccccc43)[C@H]2C)cc1	-0.15
COc1cc(NN2C(C(O)c3ccccc3)C=CC3C(=O)N(C)C(=O)C32)cc(OC)c1OC (stereo not drawn)	0.843
NC(=O)N1C(=O)C2C(C1=O)C1C=C(CCCO)C2C(C2CC2)N1Cc1cccc(OC(F)(F)F)c1 (stereo not drawn)	-0.186
O=c1cccc(-c2ccc(F)cc2)o1	0.716
CN(C)CCCCCCNC(=O)[C@@H]1C[C@@H]2C(=O)N[C@@H](CCCCN)C(=O)N2[C@@H]1c1ccc(O)cc1	1.46
COCCOC(=O)N1C(=O)[C@@]2(c3cc(C#Cc4ccc(OC)cc4)ccc31)[C@H](C(=O)NC[C@H](O)c1ccccc1)[C@H]1C(=O)O[C@H](c3ccccc3)[C@H](c3ccccc3)N1[C@@H]2c1ccc(OCCO)cc1	1.3
CC(C)C(=C=CC[C@@H](O)c1cccc(OCCO)c1)C[C@@H](O)c1ccccn1	-0.366
C=C(CCCC)C(=O)CC[C@H](OC(C)=O)c1ccc(OCCO)cc1	-1.24
C=C(CCCC)/C(=C/C[C@H](OC(C)=O)c1ccc(OCCO)cc1)c1cc(C(=O)OC)ccc1OC	0.699
COc1cc2c(cc1O)C(c1ccc(CN3CCCC3)cc1)N(C)CC2 (stereo not drawn)	-1.27
CC(C)[Si]1(C(C)C)OCc2cc(-c3ccc(-c4ccc(Cl)c(Cl)c4)o3)nc(CCc3ccccc3)c21	-0.181
[N-]=[N+]=Nc1ccccc1[C@@H]1OC(c2ccc(OCCCO)cc2)=N[C@]1(Cc1ccccc1)C(=O)NCc1ccccc1	1.06
C=C(C)[C@@H]1CC=C(C(O)C2C=CC3C(=O)N(c4ccccc4)C(=O)C3N2Nc2ccc(C#N)cc2)CC1 (stereo partly drawn)	1.31
CCOC(=O)C1=C[C@@H](C(C)(C)C)N(S(=O)(=O)c2ccc(C)cc2)[C@H]1c1ccc(C)cc1	0.995
CCOC(=O)C[C@H]1[C@H](OC(=O)c2ccccc2-c2ccccc2)[C@@H](NC(=O)c2ccccc2)c2cc(OCCCO)ccc2N1C(=O)c1ccccc1	0.459
O=C1C2C=CC(C(O)C=Cc3ccc([N+](=O)[O-])cc3)N(Nc3ccccc3)C2C(=O)N1c1ccccc1 (stereo not drawn)	1.16
